The list is not random: actives were taken first. Their share in the collection is about 2.9%.
A549 tox: Nrf2 qHTS screen for inhibitors: counterscreen for cytotoxicity; A549 ARE-Fluc cells, CellTiter-Fluor viability, 18-24 h; Potency, µM (highest dose often 46 µM), usual class: inhibitors; 0.16% of 390,000 active
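Cytotoxicity counterscreen: CellTiter-Fluor fluorescence was measured in A549 ARE_Fluc cells after 18-24 h of compound exposure in a concentration series. The subsequent BugLite luminescent read reports ARE-luciferase activity.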
Nrf2 ARE act: qHTS of Nrf2 Activators. AREc32 ARE-luciferase reporter (MCF7-derived line), luminescence, 24 h. Potency, µM (titrated, usually from 46.1 µM), hits mostly activators. 0.31% of 410,000 active; further: nearly all actives have a fitted effect of over 65% in size
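ARE-driven firefly luciferase activity in AREc32 cells measured after a 24 hr compound exposure at 37 deg C, using Steady-Glo reagent and a 30 min room-temperature hold.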
ATXN2 expr inh: Primary qHTS for Inhibitors of ATXN expression; HEK-293 ATXN2-luciferase reporter, luminescence, 24 h; Potency, µM (doses to about 57 µM), usual class: inhibitors; 0.72% of 360,000 active; AID 1745845, 2022; further: nearly all actives have a fitted effect of over 55% in size
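qHTS (up to 57 uM final) was run with 24 h compound exposure of reporter cells at 37 °C. Each well was multiplexed: SteadyGlo luminescence measured ATXN2-luciferase expression after a fluorogenic Gly-Phe-AFC viability readout (25 uM final).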
ATXN viability: Viability Counterscreen for Primary qHTS for Inhibitors of ATXN expression | 0.49% of 400,000 active | Potency, µM (titrated, usually from 56.7 µM), most hits filed as cytotoxic | AID 651635, 2014 | S2 cells (HEK-293 line with an ATXN2-luciferase reporter) viability, CellTiter-Fluor protease fluorescence, 24 h; further: nearly all actives have a fitted effect of over 40% in size
Nrf2 inh: Nrf2 qHTS screen for inhibitors | 2.1% of 360,000 active | Potency, µM (titrated, usually from 46 µM), most hits filed as inhibitors | AID 504444, 2011 | A549 ARE-Fluc reporter, luciferase luminescence, 18-24 h; further: nearly all actives have a fitted effect of over 60% in size
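Two sequential reads on A549 ARE_Fluc cells exposed to compound for 18-24 h: a CellTiter-Fluor fluorescence read for viability, then a luciferase luminescence read for Nrf2/ARE activity.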
Hits are given with their value; – = inactive; ? = inconclusive; · = no result shown. The call rests on the fitted dose curve; in most records, active means well fitted curve in the direction sought with a large enough effect; inconclusive means small, poorly fitted or top-dose-only effect, or another doubt; inactive means no such curve, though single readings can be large; an effect the other way counts as inactive or inconclusive.

SMILES | A549 tox | Nrf2 ARE act | ATXN2 expr inh | ATXN viability | Nrf2 inh
CCc1cccc(C)c1NC(=O)CSc1nc(C)c(C)o1 | – | – | – | – | –
COC(=O)c1ccc(CNC(=O)Cn2cnc3c(SC)nc(N)nc32)cc1 | – | – | – | – | 23.1µM
Cc1ccc(CC2S/C(=N/N=C/c3ccco3)NC2=O)cc1 (stereo not drawn) | – | 4.5µM | – | – | –
O=C(Nc1nnc(SCc2ccc(F)cc2)s1)C1Cc2ccccc2CN1C(=O)c1ccco1 (stereo not drawn) | ? | – | – | – | 16.4µM
CC(=O)[C@]1(O)Cc2c(O)c3c(c(O)c2[C@@H](O[C@H]2C[C@H](N)[C@@H](O)[C@H](C)O2)C1)C(=O)c1ccccc1C3=O | · | · | 0.14µM | · | ·
Cn1c(SCC(=O)N/N=C/c2ccco2)nc2ccccc21 | – | – | – | – | ?
Cc1ccc(NC(=O)c2cc(-c3cccs3)nc3ccccc23)c(C)c1 | – | – | – | – | –
CCC1CN(CCC(=O)N2CCN(c3ncccn3)CC2)Cc2cc(OC)ccc2O1 (stereo not drawn) | · | · | · | – | ·
COc1cccc(CN(C)C(=O)c2ccc(Cl)c(S(=O)(=O)N3CCCCCC3)c2)c1OC | – | – | – | – | 18.4µM
CC12CCC(=O)C=C1CCC1C2C(O)CC2(C)C1CCC21OCC1=O (stereo not drawn) | – | – | – | – | ?
O=C(C=Cc1ccccc1Cl)c1ccccc1 | – | ? | – | – | ?
CN(c1ccc(F)cc1)S(=O)(=O)N1CCCC(C(=O)NCc2ccccc2Cl)C1 (stereo not drawn) | – | – | · | · | ?
COc1ccc(-c2nc(NC(=O)Cn3cnnn3)sc2C)cc1 | – | – | – | – | –
CCOC(=O)N1CCC(NC(=O)c2cc(-c3ccc(F)cc3)[nH]c2C)CC1 | – | – | – | – | 23µM
Cc1ccc(S(=O)(=O)Nc2ccccc2N=Cc2ccc([N+](=O)[O-])cc2[N+](=O)[O-])cc1 | – | 14.1µM | – | – | –
CCSC1=NC(C)(C)C=C(/C=C/c2ccc(Cl)cc2Cl)N1 | – | ? | – | – | ·
CCN(CC(=O)Nc1c(F)cccc1F)C(=O)c1cc(S(=O)(=O)N(C)C)ccc1N1CCCC1 | – | – | – | – | –
Cc1ccccc1OCC(=O)NCC(=O)OCc1ccc(Br)cc1 | – | – | – | – | –
CC1CCN(S(=O)(=O)c2ccc(C(=O)Nc3nnc(C4CC4)o3)cc2)CC1 | ? | – | ? | – | 12µM
O=C(CC[C@H]1O[C@@H](n2ccc(=O)[nH]c2=O)[C@H](O)[C@@H]1O)NCC1CCCO1 (stereo partly drawn) | · | – | – | – | ·
COc1ccc(NC(=O)COC(=O)CNS(=O)(=O)c2ccc(C)cc2)c(OC)c1 | – | – | – | – | –
COc1cc(CN2CCc3ccccc3C2)ccc1O | – | – | · | 17.8µM | 7.31µM
Cc1noc(C)c1S(=O)(=O)N1CCC(C(=O)c2ccccc2)CC1 | – | – | – | – | –
Clc1nnc(N2CCCCC2)c2ccccc12 | – | – | – | – | 16µM
O=C(O)CCC(=O)Nc1ccc(-c2nc3ccc(C(=O)c4ccccc4)cc3[nH]2)cc1 | – | – | – | – | –
SMILES | A549 tox | Nrf2 ARE act | ATXN2 expr inh | ATXN viability | Nrf2 inh
COc1ccc(NC(=O)CN(C)C(=O)C2(c3ccccc3)CCCC2)cc1 | – | – | – | – | 8.2µM
CN(C)CCNc1ccc(CO)c2sc3ccc(O)cc3c(=O)c12 | ? | – | 2.7µM | 19µM | ?
Cc1oc(-c2ccccc2Cl)nc1CSCC(=O)NC1CC1 | – | – | – | – | –
COc1cc2c[n+](C)c3c4ccccc4ccc3c2cc1OC | – | – | – | – | 16µM
CCOc1ccc(-n2c(C)cc(/C=C3/C(=N)N4C(=NC3=O)SN=C4S(C)(=O)=O)c2C)cc1 | ? | – | · | ? | 4.61µM
Nc1c(C(=O)Nc2nc3ccccc3s2)sc2nc(-c3cccs3)ccc12 | ? | ? | ? | – | 21µM
Cc1ccc(-n2c(N)c(C(=O)Nc3c(C)n(C)n(-c4ccccc4)c3=O)c3nc4ccccc4nc32)cc1 | ? | – | 30µM | · | ?
O=C(NCc1nnc2c3ccccc3c(-c3ccccc3)nn12)c1ccc(Cl)cc1 | ? | – | · | · | 21µM
CC(=O)c1ccc(OCc2cc(C(=O)N(C)Cc3cc(C)no3)no2)cc1 | – | – | – | – | ?
O=C(Nc1ccc2c(c1)CCCN2C(=O)c1cccs1)c1cccc(F)c1 | – | – | ? | ? | ?

Screening data as filed in PubChem.
